In all, about 69,000 compounds went through this assay and about 8,600 (12%) showed an effect of 50% or more. What follows is part of a selection rich in strong results, with near analogues and random picks from the rest.
Tested on: Plasmodium berghei
Assay: Screen against P. berghei liver stage (PbLuc), transformed with Luciferase, at 10uM
Type: functional, HepG2
Conditions: tested at 10 uM

| SMILES | INHIBITION |
| --- | --- |
| CC(C)CN(C(=O)Nc1cccnc1)C1CC1 | -18.5% |
| Cc1cnn(CC2CCCN2C(=O)c2cnc(-c3ccco3)s2)c1 (centres undefined) | 15.5% |
| CCCNC(=O)c1cc(C(C)C)nc(N2CCCCC2)n1 | 44.9% |
| O=C(NCC(O)c1ccc(F)cc1F)c1cccnc1O (centres undefined) | 38.3% |
| Clc1ccc2oc(C3CCN(Cc4nc(C5CC5)no4)CC3)nc2c1 | 42.6% |
| CNc1cc(N2CCCC2CNCc2ccccn2)ncn1 (centres undefined) | -21.3% |
| CC(C)CN1CCc2[nH]cnc2C12CCN(C(=O)c1cccnc1)CC2 | 16.6% |
| COc1c(C)cnc(CN2CCCC(c3noc(C4CC4)n3)C2)c1C (centres undefined) | 17.1% |
| Cc1cc(N(C)C)nc(C2CCCN2)n1 (centres undefined) | 15.5% |
| C[C@@H]1CN(c2ccc(Cl)cn2)CC[C@@]1(O)C1CCOCC1 | 17.215% |
| Cc1cc(NC(=O)N2CCC[C@@H]2CO)nn1-c1ccccc1Cl | 30.8% |
| Cc1cc(-c2cnc(NCc3cccnc3)nc2C(C)(C)C)on1 | 83.6% |
| Cc1nc(C)n(C2CCCN(C(=O)c3csc(C)n3)C2)n1 (centres undefined) | 14.4% |
| COCc1ncc(CN2CCC3(CCNC(=O)CC3)CC2)cn1 | -47% |
| COCCNc1nc(N2CCCC2)nc2nccnc12 | 6.29% |
| COc1cc(N2CCC3(CCN(Cc4nccs4)CC3)C2)ncn1 | 91.9% |
| CCCn1nnnc1COc1cc(OC)ccc1C(N)=O | -15% |
| COC1CCN(C(=O)Nc2cc(C(F)(F)F)c[nH]c2=O)CC1 | -111% |
| CC(CCc1cccc(F)c1)NC(=O)NCc1ncnn1C (centres undefined) | 56.4% |
| Cc1ncsc1CN1CCOC(C)(C(=O)N(C)C)C1 (centres undefined) | 21.1% |
| CCOCCC1(C(=O)N2CCCC(c3ncc[nH]3)C2)CCCC1 (centres undefined) | 72% |
| COC(=O)c1ccc2c(c1)CCCN2S(=O)(=O)c1cn(C)c(C)n1 | 2.25% |
| N#Cc1ccccc1N1CCN(C(=O)NCC(=O)N2CCCC2)CC1 | -9.1% |
| CCS(=O)(=O)N(C)c1ccc(C(=O)N2CCCC(C)C2)cc1 (centres undefined) | 60.1% |
| Cc1nn(-c2ccccc2)c(C)c1-c1ccnc(N2CCCNCC2)n1 | 85.8% |
| Cc1nn(CC(=O)N2CCN(Cc3cnn(C)c3C)CC2)cc1Br | -5.92% |
| Cn1cccc1C(=O)N1CCc2ncnc(N3CCCC3)c2CC1 | 48.9% |

| SMILES | INHIBITION |
| --- | --- |
| Cc1nc(NC(=O)c2c(-n3cnnn3)sc3c2CCCC3)sc1C | 93.7% |
| O=C(Cn1cccnc1=O)NC(Cc1ccsc1)c1cccnc1 (centres undefined) | 14.7% |
| CCOc1ccc(C#N)cc1NC(=O)N1CCC(n2cncn2)CC1 | -31.4% |
| O=C(NCCc1ccn(-c2ccccc2)n1)N1CCCC(O)C1 (centres undefined) | -16% |
| CCOC1CCC2(CCN(C(=O)c3c[nH]cn3)CC2)c2ccccc21 (centres undefined) | 51.4% |
| Cn1cncc1-c1nnc([C@H]2CCN(Cc3cccnc3)C2)o1 | 39.8% |
| CCc1nnc(CN2CCc3ccc(S(N)(=O)=O)cc32)o1 | 18% |
| CC(C)(C)c1cnc(CN2CCC(CN3CCOCC3)CC2)o1 | 66.3% |
| Cc1cc(C)n(CC(=O)N2CCCCC2CCc2cccs2)c(=O)n1 (centres undefined) | 31.2% |
| O=C(CSC1=NS(=O)(=O)c2cc(Cl)ccc2N1)c1ccccc1 | 11.8% |
| CC1=NN(c2ccc(C(=O)OCCNC(=O)c3ccncc3)cc2)CC1 | -17.8% |
| CN(C)CCOCc1ncn2c1CN(c1ncc(F)cn1)CCC2 | 23.3% |
| CN1CCC2(CC1)CN(C(=O)c1cnccn1)Cc1ccccc12 | 18.3% |
| CC(=O)CSc1nc2c(cnn2CCO)c(=O)[nH]1 | -8.41% |
| O=C(C1CCOC1)N1C[C@H]2CN(Cc3ccncc3)C(=O)[C@H]2C1 (some centres undefined) | -22.2% |
| OCCN(Cc1ccccc1)Cc1ccsc1 | 3.96% |
| Cc1ccc(S(=O)(=O)N(C)c2ccsc2C(=O)NCC(C)C)cc1 | 28.4% |
| CCOc1ccc(Cl)c(C(=O)NCCc2ncc[nH]2)n1 | 6.05% |
| O=C(CN1C(=O)CCC1=O)NCc1cc(C2CC2)n(C2CCCC2)n1 | 13.9% |
| CC1CN(c2ccc(C#N)cn2)CCN1c1ccc2nncn2n1 (centres undefined) | -9.69% |
| COC[C@@]12CCO[C@@H]1CCN(C(=O)C1CCOCC1)C2 | 13.1% |
| Cc1nc(CN2CCO[C@H]3[C@H](OCC(=O)N(C)C)CC[C@@H]32)cs1 | 10.6% |
| Cc1cccc(N2CCN(C(=O)Cc3ccccc3O)C(C)C2)n1 (centres undefined) | 6.83% |
| CC1CCC(n2cc3nc(N)[nH]cc-3c2=O)CC1 (centres undefined) | -8.9% |
| O=C(c1cn(-c2ccccc2)nn1)N1CCOCC(O)C1 (centres undefined) | -28.1% |
| c1ccc(NC[C@@H]2CCC[C@@H]3CN(Cc4cccnc4)C[C@@H]32)nc1 | 32.2% |
| COCCN(Cc1ccco1)Cc1nc(-c2ccccc2)no1 | -10.1% |
